High-throughput results as filed in PubChem.
SW480 rerep: induces DNA re-replication in SW480 colon adenocarcinoma cells; AID 624297; Potency, µM (highest dose often 46.1 µM), inactives show top-dose re-replication activation, usual class: activators; actives 1.8% (n = 340,000); SW480 DNA re-replication, Hoechst DNA content imaging, 48 h; further: potency means the concentration at half of the fitted maximal effect; % of control where 0% means no effect; nearly all actives have a fitted effect of over 55% in size
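Quantitative HTS format with DMSO vehicle controls; 48 hr drug incubation at 37 C, then 40 min Hoechst staining and scanning imager measurement at 405 nm excitation.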
MCF10A rereplic: induces DNA re-replication in MCF 10a normal breast cells; MCF 10A DNA re-replication, Hoechst nuclear intensity, 48 h; Potency, µM (top dose mostly 46.1 µM), for inactives: top-dose activity, positive = re-replication, hits mostly activators; actives 2.9% (n = 350,000); further: potency means the concentration at half of the fitted maximal effect; % of control where 0% means no effect; nearly all actives have a fitted effect of over 50% in size
RORg inh: inhibitors of mouse ROR gamma transcriptional activity; actives 5.4% (n = 310,000); Drosophila S2 Gal4-RORgamma UAS-luciferase reporter, 20 h; Potency, µM (top dose mostly 53.6 µM), inactives show at the top dose activity change, negative = inhibition, most hits filed as inhibitors; AID 2551; P51450; further: potency means the concentration at half of the fitted maximal effect; on the % scale 0 is the no-effect control and ±100 the full control effect; nearly all actives have a fitted effect of over 60% in size
Target sequence (P51450 whole entry, looked up, the tested form may be a part): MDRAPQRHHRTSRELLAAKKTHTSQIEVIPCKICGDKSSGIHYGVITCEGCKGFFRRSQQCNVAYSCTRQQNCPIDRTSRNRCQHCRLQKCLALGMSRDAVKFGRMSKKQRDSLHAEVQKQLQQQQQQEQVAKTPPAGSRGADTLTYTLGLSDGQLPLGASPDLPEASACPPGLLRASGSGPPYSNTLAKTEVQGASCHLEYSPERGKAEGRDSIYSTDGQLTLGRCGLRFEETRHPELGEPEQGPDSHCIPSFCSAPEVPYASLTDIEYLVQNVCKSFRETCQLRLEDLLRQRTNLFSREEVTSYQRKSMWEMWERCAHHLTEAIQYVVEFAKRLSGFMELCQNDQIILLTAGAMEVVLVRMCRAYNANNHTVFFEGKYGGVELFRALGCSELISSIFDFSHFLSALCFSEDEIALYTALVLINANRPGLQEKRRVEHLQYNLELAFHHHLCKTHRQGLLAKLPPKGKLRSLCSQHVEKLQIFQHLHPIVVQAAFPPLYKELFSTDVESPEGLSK
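Compounds are pin-transferred onto Drosophila Schneider cells expressing a copper-inducible Gal4–ROR gamma transactivation domain fusion. After 1 hr, copper sulfate is added to 700 uM final; luciferase is read 20 hr later.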
VP16 counter: Gal4-VP16 reporter inhibition counter-screen; Drosophila S2 Gal4-VP16 UAS-luciferase, luminescence, 20 h; Potency, µM (series often up to 53.6 µM), for inactives: top-dose activity, negative = inhibition, hits mostly inhibitors; actives 3.5% (n = 310,000); AID 2546;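 further: Gal4-VP16 expression switched on by copper sulfate through the metallothionein promoter; potency means the concentration at half of the fitted maximal effect; on the % scale 0 is the no-effect control and ±100 the full control effect; nearly all actives have a fitted effect of over 50% in size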
IL1B secr inh: inhibitors of inflammasome signaling (IL-1 beta secretion); THP-1 LPS/ATP IL-1B secretion, AlphaLISA, 16 h; stronger effect = lower value; activity change, % at 57.5 µM; actives 4.7% (n = 360,000); AID 743279; in the data active means activity change below about -50%; inconclusive means mostly about -30% to -49%; further: on the % scale 0 is the no-effect control and ±100 the full control effect
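THP-1 cells pretreated 1 hr with compounds (up to 57.5 uM final), then stimulated with LPS (250 ng/mL final) plus ATP (1.25 mM final); secreted IL-1B measured by AlphaLISA after 16 hr, decreased signal indicating inhibition.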
Starred values were filed as active, the others as inactive; i = inactive; ? = inconclusive; · = no result given; [ ] = dose if it differs, or a comment. Compounds with a hit are over-represented: about 11% of the library has one in this group of screens. Unless noted, the call rests on the fitted dose curve; in most records, active means well fitted curve in the direction sought with a large enough effect; inconclusive means small, poorly fitted or top-dose-only effect, or another doubt; inactive means no such curve, though single readings can be large; an effect the other way counts as inactive or inconclusive.

SMILES | SW480 rerep | MCF10A rereplic | RORg inh | VP16 counter | IL1B secr inh
CC(=O)c1cccc(NC(=O)C2Cc3c(-c4cccc(F)c4)ccnc3O2)c1 (centres undefined) | · | · | · | · | 0
Cc1ccc(S(=O)(=O)N2CCCCC2CCNC(=O)C(=O)NCc2ccco2)cc1 (centres undefined) | ? | 9.2µM* | · | · | -17
CCOCCCNC(=S)NCCCNc1nc2ccc(C)cc2cc1C#N | · | · | 6.3µM* | -2%[10 µM] | ·
CCOc1ccc2nc(N(CCCN(C)C)C(=O)c3ccc4c(c3)CCCC4)sc2c1 | ? | ? | -13% | -25% | -58*
Cc1ccc(NC(=O)C(C)Sc2nnc3n2CCCCC3)cc1S(=O)(=O)N1CCOCC1 (centres undefined) | · | · | · | · | 1
COc1cc(/C=N/Nc2nc(C)nc3c2cnn3-c2ccccc2)ccc1O | 15µM* | ? | 4% | -6% | -100*
O=C(NCCCN1CCCC1=O)c1ccc(NS(=O)(=O)c2cccc([N+](=O)[O-])c2)cc1 | -439% | 2% | · | · | 9
COc1ccccc1Nc1nc(Cl)c(C=O)s1 | 0% | 21µM* | -19% | 9% | -53*
Cc1ccc(NC(=S)N(CCCN2CCN(C)CC2)Cc2cccs2)cc1 | -5% | 5% | 17% | 7% | -19
Cc1ccc(S(=O)(=O)c2nc(-c3ccccc3Cl)oc2NCCCN2CCOCC2)cc1 | ? | 0% | -14% | 6% | i
O=C1C(=Cc2cccs2)C(=O)c2ccccc21 | -52% | -13% | -3% | ? | 0
NCCCC[C@H]1CNC(=O)C(=O)N1CCc1cccc2ccccc12 | -4% | -7% | -12% | -1% | 37
Cc1ccc(C)c(CSc2nc3[nH]ncc3c(=O)[nH]2)c1 | 3.7µM* | ? | -22% | -13% | -7
C/C(CCN1CCCc2nc(C)c(C)cc21)=N\OC[C@@H](C)[C@H](OCc1ccccc1)C(C)C | · | · | 8%[10 µM] | 6%[10 µM] | ·
COc1cc(/C=C(\C#N)c2nc3ccccc3[nH]2)cc(OC)c1O | ? | ? | 8% | -19% | -60*
CCN(CC)CCCCn1c(-c2ccccc2)nc2c(NCCOC)nc(C)nc21 | · | · | -23% | -1% | ·
CCCCN(C(=O)c1cc(=O)[nH]c2ccccc12)c1c(N)n(CCCC)c(=O)[nH]c1=O | -2% | 0% | -27% | -2% | -11
COc1ccc(C2=Nn3c(nnc3-c3cccc(OC)c3)SC2)cc1 | · | · | 85% | 2% | ·
Nc1nc(CSc2nc3ccccc3s2)nc(N2CCCCC2)n1 | 22% | ? | 6.3µM* | 13µM* | -23
NC(=S)N/N=C/c1ccc(-n2nncc2-c2ccc(Cl)cc2)cc1 | ? | ? | 5.6µM* | ? | -70*
COc1ccc(NC(=O)c2ccc(C)cc2)cc1 | -13% | -5% | -11%[1.91 µM] | ? | -17
CCC1(c2ccc(F)cc2)NC(=O)N(CC(=O)Nc2ccc(-c3nc4ccc(C)cc4s3)cc2)C1=O (centres undefined) | ? | ? | 0.45µM* | -14% | 96
O=C(CCN1CCCCC1)c1ccc2c(c1)OCO2 | -1%[9.22 µM] | ? | 3.2µM* | 13µM* | -19
Cc1cccc(NC(=O)CSc2nc3ccccc3c(=O)n2CC2CCCO2)c1 (centres undefined) | -6% | 1% | · | · | -6
CCOC(=O)COc1ccc(S(=O)(=O)c2ccc(OCC(=O)OCC)cc2)cc1 | ? | ? | 2% | 9% | -92*
O=C(O)c1ccc(O)cc1O | -11% | -34% | 0% | 6% | 2
Clc1ccc2nc(N3CCCCC3)[nH]c2c1 | -7% | 1% | -22% | -22% | -15
Cn1c(N)c(C(C[N+](=O)[O-])c2ccccc2Cl)c(=O)n(C)c1=O (centres undefined) | ? | ? | · | · | 8
